{
  "source": "paper PMC5540273",
  "about": "(PLoS ONE, 2017);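 further: KINOMEscan kinase panel screen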",
  "conditions_in_all_cases": "concentration: 1 μM, replicates: in singlicate; n = 1",
  "key": {"MINK": {"test_system": "T1, MINK", "T1 construct": "gene MINK1"}, "MKK7": {"test_system": "MKK7"}, "MKNK1": {"test_system": "MKNK1"}, "MKNK2": {"test_system": "MKNK2"}, "MLCK": {"test_system": "T2, MLCK", "T2 construct": "gene MYLK3"}, "MLK1": {"test_system": "T3, MLK1", "T3 construct": "gene MAP3K9"}, "MLK2": {"test_system": "MLK2"}, "MLK3": {"test_system": "MLK3"}, "MRCKA": {"test_system": "MRCKA"}, "MRCKB": {"test_system": "T4, MRCKB", "T4 construct": "gene CDC42BPB"}},
  "data": [
    {"smiles": "COC(=O)C(NC(=O)NC1CCN(c2ccnc(Nc3ccc(F)cc3)n2)C1)c1ccccc1", "note": "(stereo not shown) [GSK1379712]", "values": [
      {"measurement": "%Inh", "setting": "MINK", "result": 7, "unit": "%"},
      {"measurement": "%Inh", "setting": "MKK7", "result": 32, "unit": "%"},
      {"measurement": "%Inh", "setting": "MKNK1", "result": 24, "unit": "%"},
      {"measurement": "%Inh", "setting": "MKNK2", "result": 6, "unit": "%"},
      {"measurement": "%Inh", "setting": "MLCK", "result": 5, "unit": "%"},
      {"measurement": "%Inh", "setting": "MLK1", "result": 0, "unit": "%"},
      {"measurement": "%Inh", "setting": "MLK2", "result": 0, "unit": "%"},
      {"measurement": "%Inh", "setting": "MLK3", "result": 6, "unit": "%"},
      {"measurement": "%Inh", "setting": "MRCKA", "result": 10, "unit": "%"},
      {"measurement": "%Inh", "setting": "MRCKB", "result": 0, "unit": "%"}
    ]},
    {"smiles": "CS(=O)(=O)CCNCc1nc(-c2ccc3ncnc(Nc4ccc(OCc5ccccc5)c(Cl)c4)c3c2)cs1.Cl", "note": "[GW582764]", "values": [
      {"measurement": "%Inh", "setting": "MINK", "result": 0, "unit": "%"},
      {"measurement": "%Inh", "setting": "MKK7", "result": 0, "unit": "%"},
      {"measurement": "%Inh", "setting": "MKNK1", "result": 0, "unit": "%"},
      {"measurement": "%Inh", "setting": "MKNK2", "result": 0, "unit": "%"},
      {"measurement": "%Inh", "setting": "MLCK", "result": 89, "unit": "%"},
      {"measurement": "%Inh", "setting": "MLK1", "result": 0, "unit": "%"},
      {"measurement": "%Inh", "setting": "MLK2", "result": 0, "unit": "%"},
      {"measurement": "%Inh", "setting": "MLK3", "result": 0, "unit": "%"},
      {"measurement": "%Inh", "setting": "MRCKA", "result": 3, "unit": "%"},
      {"measurement": "%Inh", "setting": "MRCKB", "result": 0, "unit": "%"}
    ]},
    {"smiles": "COc1cc2ncnc(Nc3cccc(Br)c3)c2cc1OC.Cl", "note": "[GI230329]", "values": [
      {"measurement": "%Inh", "setting": "MINK", "result": 40, "unit": "%"},
      {"measurement": "%Inh", "setting": "MKK7", "result": 0, "unit": "%"},
      {"measurement": "%Inh", "setting": "MKNK2", "result": 56, "unit": "%"},
      {"measurement": "%Inh", "setting": "MLCK", "result": 19, "unit": "%"},
      {"measurement": "%Inh", "setting": "MLK1", "result": 0, "unit": "%"},
      {"measurement": "%Inh", "setting": "MLK2", "result": 0, "unit": "%"},
      {"measurement": "%Inh", "setting": "MLK3", "result": 24, "unit": "%"},
      {"measurement": "%Inh", "setting": "MRCKA", "result": 8, "unit": "%"},
      {"measurement": "%Inh", "setting": "MRCKB", "result": 0, "unit": "%"}
    ]},
    {"smiles": "COc1cccc(CNC(=O)NC2CCN(c3ccnc(Nc4ccc(F)cc4)n3)C2)c1", "note": "(stereo not shown) [GSK1379723]", "values": [
      {"measurement": "%Inh", "setting": "MINK", "result": 0, "unit": "%"},
      {"measurement": "%Inh", "setting": "MKK7", "result": 31, "unit": "%"},
      {"measurement": "%Inh", "setting": "MKNK1", "result": 13, "unit": "%"},
      {"measurement": "%Inh", "setting": "MKNK2", "result": 8, "unit": "%"},
      {"measurement": "%Inh", "setting": "MLCK", "result": 0, "unit": "%"},
      {"measurement": "%Inh", "setting": "MLK1", "result": 0, "unit": "%"},
      {"measurement": "%Inh", "setting": "MLK2", "result": 0, "unit": "%"},
      {"measurement": "%Inh", "setting": "MLK3", "result": 0, "unit": "%"},
      {"measurement": "%Inh", "setting": "MRCKA", "result": 29, "unit": "%"},
      {"measurement": "%Inh", "setting": "MRCKB", "result": 8, "unit": "%"}
    ]},
    {"smiles": "COc1ccc(CSc2nnc(-c3ccc4ncsc4c3)o2)cc1C(F)(F)F", "values": [
      {"measurement": "%Inh", "setting": "MINK", "result": 0, "unit": "%"},
      {"measurement": "%Inh", "setting": "MKK7", "result": 0, "unit": "%"},
      {"measurement": "%Inh", "setting": "MKNK1", "result": 0, "unit": "%"},
      {"measurement": "%Inh", "setting": "MKNK2", "result": 0, "unit": "%"},
      {"measurement": "%Inh", "setting": "MLCK", "result": 0, "unit": "%"},
      {"measurement": "%Inh", "setting": "MLK1", "result": 0, "unit": "%"},
      {"measurement": "%Inh", "setting": "MLK2", "result": 23, "unit": "%"},
      {"measurement": "%Inh", "setting": "MLK3", "result": 0, "unit": "%"},
      {"measurement": "%Inh", "setting": "MRCKA", "result": 0, "unit": "%"},
      {"measurement": "%Inh", "setting": "MRCKB", "result": 0, "unit": "%"}
    ]}
  ]
}
